# In PubChem BioAssay AID463173 (ICCB-Longwood Screening Facility, Harvard Medical School, 2010):
# About 4,300 (8.3%) of roughly 52,000 compounds were called active. Only a selection was taken, and actives are over-represented in it overall. A number with no mark means an inactive call. Rule as the data show it: active = survival mostly below about 52% (no sharp cut-off); inactive = mostly above about 56%.
# Tested on: DeltatarO mutant
# Assay: S. aureus survival, RN4220 and DeltatarO strains – OD600, teichoic acid synthesis inhibitors, primary screen (AID 463173)
# Conditions: S. aureus RN4220 wild type/DeltatarO growth, OD600, 18 h, stronger effect = lower value, screened at 18.75 µg/mL (by protocol)
row,Structure (SMILES),survival
1,O=C(c1cccc(Cl)c1)N1CCC(c2nc3c(nnn3Cc3ccc(F)cc3F)c(=O)[nH]2)CC1,11% (active)
2,CCOC(=O)c1cc2c(=O)n3ccccc3nc2n(CC(C)C)c1=NC(=O)COc1ccc(Cl)cc1,136%
3,O=C(CCCn1c2ccccc2c(=O)c2ccccc21)Nc1cccc(Cl)c1,27% (active)
4,O=C(NCc1cccnc1)C(=O)NCC(c1cccnc1)N1CCN(c2ccccc2)CC1 (centres undefined),53%
5,Cc1ccc2c(=O)cc(C(=O)Nc3sc4c(c3C(=O)NCc3ccco3)CCC4)oc2c1,78%
6,Fc1ccc(Nc2nc3nonc3nc2Nc2cccc(C(F)(F)F)c2)cc1,-2% (active)
7,CCOc1ccc2c(c1)c(=O)c(S(=O)(=O)c1ccccc1)cn2CC(=O)Nc1ccccc1OC,70%
8,CCOC(=O)c1c(-c2ccc(C)cc2)csc1NC(=O)c1cc(-c2ccc(OC)cc2)on1,49%
9,COc1ccc(OC)c(NC2=C(c3ccccc3)C(=O)c3ccccc32)c1,62%
10,Cc1ccc(C)c(NC(=O)Cn2c(=O)n(CCC(C)C)c(=O)c3cccnc32)c1,76%
11,Cc1ccc(-n2ncc3c(N(C)C)ncnc32)cc1Cl,94%
12,CCN(CC)c1cc(C)c2cc(NC(=O)c3cccc(F)c3)ccc2n1,42%
13,Cc1ccc(-c2onc(C)c2C)cc1S(=O)(=O)NCc1ccc(N(C)C)cc1,-2% (active)
14,COc1ccccc1CNC(=O)CCc1c(C)nc2cc(-c3ccccc3OC)nn2c1C,58%
15,COc1cc2c(C(=O)N3CCN(c4ccc(F)cc4)CC3)cn(CC(C)C)c(=O)c2cc1OC,56%
16,CCOC(=O)c1cnc2ccc(Cl)cc2c1Nc1ccc(OCC)cc1,-5% (active)
17,O=C(Nc1ccc(-c2nc3ccccc3s2)c(O)c1)c1ccc(Br)cc1,87%
18,CCc1ccc(S(=O)(=O)c2cn(Cc3ccccc3F)c3cc(OC)c(OC)cc3c2=O)cc1,70%
19,CC(=O)c1ccc(NC(=O)CSc2nnc3ccc(-c4ccc(Cl)cc4)nn23)cc1,83%
20,O=C(NC1CC1)c1ccc(Cn2c(SCc3ccc(F)cc3)nc3cccnc32)cc1,78%
21,COCCn1ccc2c(OCC(=O)Nc3ccccc3F)cccc2c1=O,25% (active)
22,O=C(Cn1nc(-c2ccccc2)nc(Cc2ccccc2)c1=O)Nc1ccccc1,90%
23,C=CCNC1CCS(=O)(=O)C1 (centres undefined),98%

row,Structure (SMILES),survival
1,COc1ccc(-c2noc(-c3ccc(N4CCCC4)c([N+](=O)[O-])c3)n2)cc1,108%
2,CCOc1ccccc1NC(=O)CSc1nnc2[nH]c(=O)cc(-c3ccccc3)n12,98%
3,Cc1ccc2onc(CC(=O)N3CCN(c4cc(Cl)ccc4C)CC3)c2c1,96%
4,Cc1ccccc1OCCn1c(CCNC(=O)C2CCCCC2)nc2ccccc21,77%
5,CN(c1ccc(F)cc1)S(=O)(=O)N1CCCC(C(=O)NCc2ccccc2Cl)C1 (centres undefined),81%
6,Cc1ccc(CN(Cc2ccco2)C(=O)c2oc3ccc(C)cc3c2C)cc1,54%
7,Cc1ccc2nc(COc3cccc(NC(=O)Nc4ccc(C)c(Cl)c4)c3)cc(=O)n2c1,25% (active)
8,CC1CCN(c2nc3c(S(=O)(=O)c4ccc(Cl)cc4)nnn3c3ccsc23)CC1,113%
9,CC(C)c1cccc(C(C)C)c1NS(=O)(=O)c1cccs1,41% (active)
10,COc1cccc(-c2cc(C(=O)Nc3cccnc3Cl)no2)c1,61%
11,Cc1c(C=Nc2ccc(Cl)cc2)c(O)n(C)c(=O)c1C#N,74%
12,Cc1ccc(-c2nn3c(=O)cc(CN4CCN(C(=O)/C=C/c5ccccc5)CC4)nc3s2)cc1,68%
13,O=S(=O)(NCCSc1nnnn1-c1ccccc1)c1ccc(F)cc1,76%
14,Cc1ccc(C(=O)Nc2ccc3oc(-c4cccnc4)nc3c2)cc1,83%
15,Cc1cccc(N(C)S(=O)(=O)c2nnc(NC(=O)C(C)Oc3ccccc3)s2)c1 (centres undefined),54%
16,Cc1ccc(C)c(-c2ccc(=O)n(Cc3c(F)cccc3Cl)n2)c1,81%
17,CCN(CC)c1ccc2cc(-c3nc(-c4ccccc4F)no3)c(=O)oc2c1,101%
18,CC(=O)c1cccc(NC(=O)CSc2nc3c(=O)n(C)c(=O)n(C)c3n2C)c1,79%
19,CCn1c(=O)c2cc(C(=O)Nc3cc(C)c(Cl)cc3OC)sc2c2ccccc21,69%
20,CCCCN1C(=O)CN(C2CCCCCC2)C(=O)C1c1ccc(OCCC)c(OC)c1 (centres undefined),66%
21,Cc1ccccc1NS(=O)(=O)c1nnc(NC(=O)c2ccc(Cl)cc2)s1,41% (active)
22,COc1ccc(CNC(=O)c2ccc(NC(=O)N3CCSc4ncccc43)cc2)cc1,84%
23,CCCCC(=O)OC1=C(C(=O)c2ccccc2)N(C)S(=O)(=O)c2ccccc21,104%

row,Structure (SMILES),survival
1,Fc1ccccc1Nc1c2c(nc3ccccc13)CCC2,95%
2,CC(=O)c1ccc(NC(=O)Cn2c(=O)nc(-c3ccccc3)c3cc(Cl)ccc32)cc1,115%
3,Cc1cccc(OCc2ccc(-c3nc(C#N)c(NCc4cccnc4)o3)o2)c1,79%
4,O=C1c2cccc3cccc(c23)N1c1ccccc1,77%
5,CCN=C1S/C(=C\c2cn(CC(=O)NCCOC)c3ccccc23)C(=O)N1CC,95%
6,COc1ccc(NC(=O)CCCc2nc(-c3ccco3)no2)c(OC)c1,107%
7,COc1ccc(-c2noc(CNC(=O)COc3cccc(C)c3C)n2)cc1,51%
8,Cc1ccc(NC(=O)c2nc[nH]c2C(=O)N2CCCCC2)c(C(=O)c2ccccc2)c1,82%
9,CC1=C(c2ccc(C(C)C)cc2)S(=O)(=O)N=C1N1CCC(C(=O)NCCc2ccco2)CC1,6% (active)
10,CCC(C(=O)NC1CCCC1)N(C(=O)Cn1nnc(-c2cccs2)n1)c1cnc2ccccc2c1 (centres undefined),92%
11,O=C(Nc1ccc2oc(-c3cccnc3)nc2c1)c1ccc(-c2ccc(Cl)cc2)o1,73%
12,CCCSc1nc2sc3c(c2c(=O)n1Cc1ccccc1)CC(C)(CC)OC3 (centres undefined),14% (active)
13,COc1ccc(C)cc1NC(=O)C1CCN(S(=O)(=O)c2cccc3nonc23)CC1,108%
14,CCOc1ccc(C(=O)Nc2ccc(Cl)c(-c3nc4cc(C)cc(C)c4o3)c2)cc1,66%
15,Cc1ccc2oc(-c3ccc(Cl)c(NC(=O)c4cc5ccccc5o4)c3)nc2c1,39% (active)
16,Cc1ccc(NC(=O)c2sc3nc4c(cc3c2N)CN(Cc2ccccc2)CC4)cc1,110%
17,COc1ccc2c(c1)c1c(c(=O)n(Cc3ccccc3)c(=O)n1CC(=O)NCc1ccccc1Cl)n2C,72%
18,COc1ccc(C2CC(=O)c3c([nH]c(C(=O)OCCOc4ccccc4)c3C)C2)cc1OC (centres undefined),99%
19,COc1ccccc1-c1cc(C(=O)Nc2cc(OC)c(OC)c(OC)c2)no1,25% (active)
20,COc1cc(NC(=O)CN2CCN(CC(=O)Nc3ccc(F)cc3)CC2)cc(OC)c1,70%
21,COc1ccc(CC(=O)NCCc2csc(-c3cccc(C)c3)n2)cc1,68%
22,CCOC(=O)c1cc2c(=O)n3ccccc3nc2n(CC(C)C)c1=NC(=O)C(C)(C)Oc1ccc(Cl)cc1,31% (active)
23,COc1ccc(C)cc1NCc1nnc2n1CCCCC2,20% (active)

row,Structure (SMILES),survival
1,Cc1cc(C)c(NS(=O)(=O)c2ccc(-c3cnc(C4CC4)o3)cc2)c(C)c1,99%
2,N#Cc1ccccc1NC(=O)CSc1nnc(N)s1,76%
3,Cc1ccc(/C=C/c2onc(C)c2S(=O)(=O)N2CCC(C(=O)N3CCN(c4ccccc4F)CC3)CC2)cc1,116%
4,COC(=O)c1c(NC(=O)Cc2coc3ccc(C)cc23)sc2c1CCC2,59%
5,COc1ccc(CCn2c(=O)c3ccccc3n(CC(=O)Nc3cccc(C)c3)c2=O)cc1OC,83%
6,COc1ccc(N2CC(C(=O)NCc3nnnn3-c3ccc(C)c(C)c3)CC2=O)cc1 (centres undefined),69%
7,Cc1ccccc1Nc1c(-c2ccc(Cl)s2)nc2c(C)cccn12,69%
8,COc1ccc(S(=O)(=O)NCCc2nnc3ccc(SCC(=O)Nc4ccc(C(F)(F)F)cc4)nn23)cc1,81%
9,Cc1ccc(-n2ncc3c(NCCCN(C)C)ncnc32)cc1Cl,95%
10,O=C(Nc1ccccc1F)c1ccc(-c2ccccc2)s1,81%
11,Cc1ccc(-c2noc(-c3ccccc3NC(=O)C3CC(=O)N(c4ccc(C)cc4)C3)n2)cc1 (centres undefined),48%
12,O=C(O)C1CCCCC1C(=O)Nc1cccc(C(=O)N2CCCCC2)c1 (centres undefined),101%
13,Cc1cccc(N2CCN(C(=O)CCS(=O)(=O)c3ccc4c(c3)CC(=O)N4C)CC2C)c1 (centres undefined),-2% (active)
14,COC(=O)c1ccc2nc(C)cc(Nc3ccc(O)cc3)c2c1,186%
15,CCc1ccc(-n2nnc(-c3nsc(NC(=O)c4ccccc4Cl)n3)c2C)cc1,15% (active)
16,CCOC(=O)CSc1nnc2n(-c3ccccc3)c(=O)c3c4c(sc3n12)COC(C(C)C)C4 (centres undefined),74%
17,COc1ccc(OC)c(CNCc2c(C(=O)O)n(Cc3ccccc3)c3cc(OC)ccc23)c1,77%
18,O=C(Cn1ncc2c3ccccc3n(Cc3ccc(F)cc3)c2c1=O)NCCC1=CCCCC1,85%
19,Cc1ccc(N2CCN(C(=O)c3cnn(-c4ccc(C)c(C)c4)c3C3CCNCC3)CC2)c(C)c1,55%
20,COc1ccc(C(=O)Nc2cccc(-c3cn4ccsc4n3)c2)cc1OC,92%
